According to PubChem BioAssay (NCI):
About 83,000 compounds went through this panel and 20% of them were active in at least one assay; those are over-represented in the sample as a whole.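 Interpretation: 100, growth as untreated; towards 0, rising growth inhibition; 0, no net growth; 0 to -100, cell death. Compounds scoring below 10 were considered active.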 Values without a mark were called inactive. Activity calls are given as the source filed them.

Assays:
Assay in all cases: NCI-60 one-dose screen, 48 h (100 = growth as untreated, 0 = no growth, -100 = all killed)
Conditions in all cases: 10 µM unless noted
NCI-H23 lung = system: NCI-H23 lung
NCI-H226 lung = system: NCI-H226 lung
NCI-H322M lung = system: NCI-H322M lung
HOP-62 NSCLC = system: HOP-62 NSCLC
NCI-H460 lung = system: NCI-H460 lung
HOP-92 NSCLC = system: HOP-92 NSCLC
NCI-H522 lung = system: NCI-H522 lung
A549/ATCC NSCLC = system: A549/ATCC NSCLC
786-0 renal = system: 786-0 renal
COLO 205 colon = system: COLO 205 colon
DU-145 prostate = system: DU-145 prostate
K-562 leukemia = system: K-562 leukemia
MALME-3M melanoma = system: MALME-3M melanoma
MDA-MB-231 breast = system: MDA-MB-231 breast
RXF 393 renal = system: RXF 393 renal
SF-268 CNS = system: SF-268 CNS
SF-295 CNS = system: SF-295 CNS
SF-539 CNS = system: SF-539 CNS
UACC-257 melanoma = system: UACC-257 melanoma
M14 melanoma = system: M14 melanoma

Row | SMILES | growth (NCI-H23 lung) | growth (NCI-H226 lung) [%] | growth (NCI-H322M lung) [%] | growth (HOP-62 NSCLC) | growth (NCI-H460 lung) | growth (HOP-92 NSCLC) [%] | growth (NCI-H522 lung) | growth (A549/ATCC NSCLC) [%] | growth (786-0 renal) | growth (COLO 205 colon) | growth (DU-145 prostate) | growth (K-562 leukemia) | growth (MALME-3M melanoma) | growth (MDA-MB-231 breast) | growth (RXF 393 renal) [%] | growth (SF-268 CNS) | growth (SF-295 CNS) | growth (SF-539 CNS) | growth (UACC-257 melanoma) | growth (M14 melanoma)
1 | CN1CCCC1=Nc1ccccc1 | 93.7% | 104 | 99.2 | 103% | 111% | 89 | 83.2% | 97.9 | 115% | 110% | 116% | 100% | 104% | 109% | 103 | 124% | 96.7% | 113% | 101% | 117%
2 | COc1cc(C2CC(c3cccc(Nc4ccncc4)c3)=NN2c2ccc(Cl)cc2)cc(OC)c1OC (stereo not given) | 79.9% | 84.3 | 65.1 | -44.4% (active) | -73.8% (active) | 25.1 | -46.1% (active) | 26.1 | 104% | -63.1% (active) | -17.5% (active) | -0.526% (active) | -85.2% (active) | 24.8% | – | 44.5% | -55.1% (active) | 68.3% | -6.07% (active) | 101%
3 | COc1ccc(C(=O)c2cc3c(N)c(C(=O)Nc4cccc(Br)c4C)sc3nc2C)cc1 | 27.4% | 45.6 | 52.6 | 28.8% | 5.88% (active) | 13.6 | -27.4% (active) | 17.4 | 26.2% | -40% (active) | 8.9% (active) | 5.28% (active) | 51.8% | 13% | – | 22.9% | 22.2% | -15.3% (active) | 59% | 7.09% (active)
4 | COc1ccccc1-c1c(-c2ccc(Cl)cc2)c2cc3c(cc2[nH]c1=O)OCCO3 | 72.8% | 84 | 89 | 89.8% | 66.3% | 80.7 | 62.4% | 63.6 | 85.4% | 92.6% | 83.6% | 44.3% | 87.4% | 95.5% | – | 68.2% | 58.5% | 88.2% | 73% | 72.5%
5 | Nc1ncc(C#Cc2cncc(NC(=O)c3cccc(C(F)(F)F)c3)c2)c2cccnc12 | 30.4% | 39.2 | 81 | 52.8% | 12.3% | 65.6 | 67.2% | 31.8 | 63.9% | 47% | 43.7% | 7.45% (active) | -6.22% (active) | 36% | – | 58.4% | 61.2% | 43.8% | 71.7% | 18.2%
6 | Clc1ccc(C2CC(c3cccc(Nc4ccncc4)c3)=NN2c2cc(Cl)cc(Cl)c2)cc1 (stereo not given) | 79.6% | 88.7 | 81.6 | 68.5% | -68% (active) | 71.3 | 89.1% | 47.6 | -88.5% (active) | -58% (active) | 48% | 1.88% (active) | 62.8% | 71.5% | – | 83.8% | 70.5% | 81.9% | 88.8% | -63.9% (active)
7 | CN1C(=O)N(C)[C@H]2NC(NN)=N[C@H]21 | 103% | 93.3 | 91.2 | 98.8% | 103% | 90.3 | 102% | 97.9 | 99.8% | 104% | 114% | 98.9% | 94.3% | 102% | – | 94% | 101% | 102% | 97.1% | 100%
8 | COc1ccc(-c2nc(SC(C)C)nc(NNC(N)=O)c2C#N)cc1 | 97.8% | 95.4 | 94.2 | 83.7% | 94.5% | 78 | 63.4% | 88.6 | 95.5% | 117% | 94.2% | 25.7% | 81.2% | 78.8% | – | 84.9% | 88.7% | 85.1% | 99.8% | 99.6%
9 | C[C@]12CCc3nc(Nc4cccc(O)c4)sc3C1=CC[C@@H]1[C@@H]2CC[C@]2(C)/C(=N\NC(N)=S)CC[C@@H]12 | 57.3% | 91.8 | 73.5 | 32% | 21.3% | 52.1 | -12.2% (active) | 59.3 | -36% (active) | 42.7% | 8.45% (active) | 3.19% (active) | 39% | 26.2% | – | 37.6% | -34% (active) | -48% (active) | 74% | 31.1%
10 | CC1(C)CN(Cc2ccccc2)CCN1Cc1ccccc1 | 104% | 95 | 103 | 108% | 106% | 96.3 | 91.8% | 89.5 | 99.6% | 112% | 114% | 98.8% | 116% | 101% | – | 105% | 101% | 107% | 89.1% | 107%
11 | CC(=O)Nc1ccc(S(=O)(=O)NC2CCCCC2)cc1 | 99.9% | 86.6 | 96.5 | 96.3% | 102% | 89.3 | 92% | 93.3 | 99.8% | 103% | 113% | 100% | 98.1% | 97.3% | – | 104% | 96.4% | 103% | 95.8% | 101%
12 | CN1CCN(c2ccc3nc(-c4cc(C(C)(C)C)c(O)c(C(C)(C)C)c4)[nH]c3c2)CC1 | 92.6% | 96 | 81 | 69.8% | 3.88% (active) | 48.6 | 75.5% | 53.4 | 55.4% | -56.7% (active) | 77.6% | -11.3% (active) | -91.6% (active) | 38.6% | – | 72.7% | 93.7% | 64.4% | -53.2% (active) | 11%
13 | CC(C)(C)CC(C)(C)Nc1c(-c2ccc(C(F)(F)F)cc2)nc2cnccn12 | 82.4% | 92.5 | 103 | 92.7% | 89.5% | 82.6 | 67.4% | 83.1 | -12.3% (active) | 96% | 93% | 65.6% | 103% | 86% | – | 88.8% | 86.3% | 86% | 98.7% | -54.1% (active)
14 | CC[C@@]12C=CCN3CC[C@]4(c5cc(NC(=O)COc6cc(OCC(=O)Nc7cc8c(cc7OC)N(C)[C@H]7[C@@](O)(C(=O)OC)[C@H](OC(C)=O)[C@]9(CC)C=CCN%10CC[C@]87[C@@H]%109)cc7oc(-c8ccccc8)cc(=O)c67)c(OC)cc5N(C)[C@@H]4[C@](O)(C(=O)OC)[C@H]1OC(C)=O)[C@H]32 | 0.327% (active) | 23.7 | 45.9 | 17.3% | 0.985% (active) | 33.9 | -27.7% (active) | 51.7 | 41.4% | 40.2% | 30.3% | 45.6% | 111% | 4.69% (active) | – | -1.19% (active) | 71.3% | 89.3% | 103% | 50.4%
15 | CN1CCN(c2c(F)cc(NC3=C(Cl)C(=O)c4ncccc4C3=O)cc2F)CC1 | 82.8% | 97.1 | 108 | 111% | 107% | 41 | -9.58% (active) | 109 | 101% | 64.7% | 103% | 2.2% (active) | -6.37% (active) | 84.2% | – | 93.3% | 117% | 98.1% | 69.3% | 76.5%
16 | CC[N+](CC)(CCCC(C)[N+]1(Cc2ccccc2)C(C)=CC=C1C)Cc1ccccc1 (stereo not given) | 72.3% | 81.2 | 96.7 | 98.1% | 97% | 55.3 | 75% | 100 | 99.5% | 67.9% | 101% | 54.6% | 87.8% | 78.6% | – | 98.9% | 97.8% | 97.6% | 84.2% | 66.5%
